From PubChem BioAssay AID652134 (The Scripps Research Institute Molecular Screening Center, 2013) come the findings set out here.

SMILES strings stand for the structures. About 2,100 (88%) of roughly 2,400 compounds were called active.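 How the source made its calls: active means inhibition above the average of every tested compound plus 3 SD (cut at about 3.8% in these data); inactive means the rest.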 The set was probably picked from earlier hits. Not all results are given here.

Chain of Nuclear receptor subfamily 0 group B member 1 (Homo sapiens) (P51843 whole entry, looked up): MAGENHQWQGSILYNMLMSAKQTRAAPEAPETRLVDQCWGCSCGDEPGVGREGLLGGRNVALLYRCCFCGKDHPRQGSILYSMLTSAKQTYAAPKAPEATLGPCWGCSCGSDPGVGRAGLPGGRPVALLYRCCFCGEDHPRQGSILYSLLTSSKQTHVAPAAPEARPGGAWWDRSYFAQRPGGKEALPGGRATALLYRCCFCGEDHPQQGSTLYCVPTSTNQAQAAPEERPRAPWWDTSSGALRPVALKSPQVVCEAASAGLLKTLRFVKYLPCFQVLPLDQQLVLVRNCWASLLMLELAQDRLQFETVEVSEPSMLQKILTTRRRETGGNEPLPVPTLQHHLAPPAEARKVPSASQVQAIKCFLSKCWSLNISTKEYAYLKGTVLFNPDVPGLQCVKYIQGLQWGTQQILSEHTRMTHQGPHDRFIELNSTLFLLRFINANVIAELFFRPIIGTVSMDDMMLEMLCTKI

This assay addresses Nuclear receptor subfamily 0 group B member 1 (Homo sapiens) (UniProt P51843). The experiment in a line: DAX1 (NR0B1) inhibitors relieving SF-1 repression, confirmation, cell-based, luminescence, HEK293T, full-length DAX-1, SF-1 activated StAR promoter (AID 652134).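 Further: 0% = DAX-1 cells with DMSO and 100% = no DAX-1 control cells with DMSO.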 Conditions: HEK293T StAR-promoter luciferase reporter, SF-1/DAX-1 repression; at 6.8 µM; hits give high values.
For `CCCOc1ccc(C(=O)NCCc2ccccc2)cc1`, the inhibition is 11.2% (active).

Turning to `c1ccc(Cc2c(-c3ccco3)nc3c4ccccc4ccn23)cc1`, the inhibition was 12.1% (active). In the case of `CCN(CC(=O)Nc1c(F)cccc1F)C(=O)c1cnc(C)cn1` it was 0.35% (inactive); in that of `CSCCC(NC(=O)c1ccco1)C(=O)Nc1cc(C)ccn1` (stereo not drawn), 12.7% (active).

`S=C(c1ccc(-c2ccccc2)o1)N1CCCCC1`: the inhibition was 11% (active). For `COc1cc(OC)c(C(=O)NNC(=O)c2ccc(NS(=O)(=O)c3cccs3)cc2)cc1OC`, the inhibition is 1.04% (inactive). In the case of `O=[N+]([O-])c1ccc2oc(-c3cccc(O)c3)nc2c1` it was 10.7% (active); in that of `Cc1cccc(NC(=O)/C=C/c2ccc3c(c2)OCO3)n1`, 13.6% (active).

Turning to `Cn1ccnc1SCC(=O)Nc1ccc2c(c1)OCCO2`, the inhibition is 10.6% (active). Consider `CN(C(=O)c1cc2c(=O)n3ccccc3nc2s1)C1CCCCC1`, for which the inhibition was 9.28% (active). In the case of `NC(=O)CSc1nnc(NC(=O)c2ccc3ccccc3c2)s1`, the inhibition is 10% (active). Turning to `c1ccc2[nH]c(-c3nc4ccccc4[nH]3)nc2c1`, the inhibition is 11.3% (active).

Turning to `COc1cc(/C=N/O)ccc1OCc1ccc([N+](=O)[O-])cc1`, the inhibition is 11.6% (active).

Turning to `Nc1c(C(=O)Nc2ccc3c(c2)OCCO3)nnn1Cc1ccccc1`, the inhibition is 12.5% (active). Consider `O=C(NC(=S)NC1CCCCC1)c1ccc(Cl)cc1`, for which the inhibition was 6.95% (active). As to `CCN(c1ccccc1)S(=O)(=O)c1ccc(OCC(=O)N2CCCC2)cc1`, the inhibition is 0.88% (inactive). In the case of `O=C(NCC1CCCO1)c1cc2c(s1)CCCC2` (stereo not drawn) it was 5.13% (active); in that of `O=C(NCCc1c[nH]c2ccccc12)c1cc2ccccc2oc1=O`, 10.1% (active); in that of `Cc1nc2cc(NC(=O)Nc3cccc(F)c3)ccc2n1C`, 15.5% (active).

With `CCc1ccc(NC2Nc3cc(C)nn3S2)cc1` (stereo not drawn), the inhibition is 10.6% (active).

As to `O=C(c1cnn2ccccc12)N1CCc2ccccc21`, the inhibition was 9.73% (active). As for `COc1ccc(Nc2ncc(F)c(N3CCOCC3)n2)cc1`, the inhibition is 11.3% (active). In the case of `Cc1sc(NC(=O)c2ccc3ncsc3c2)c(C(N)=O)c1C` it was 14.4% (active).
